The values that follow come from ChEMBL document CHEMBL4513146, “CO-ADD screening of Karazin Kharkiv National University (Ukraine) compounds”.

Entries with a potency or affinity are not part of this list.

In one test the test system is Staphylococcus aureus. The settings on record: Concentration 32 ug.mL-1;; ASSAY_TEST Inhibition of Bacterial Growth; detection method Absorption (OD600); MEDIA CAMHB; plate type 384well; NBS; CORNING #3640; time 18 hr.
In the next test the test system is Escherichia coli. The settings on record: Concentration 32 ug.mL-1;; ASSAY_TEST Inhibition of Bacterial Growth; detection method Absorption (OD600); MEDIA CAMHB; plate type 384well; NBS; CORNING #3640; time 18 hr.

With `CCCCOc1ccc(-c2cc3c4nnc(SCC(=O)Nc5ccc(C)c(F)c5)n4ccn3n2)cc1`, the Inhibition was 5.13% in the test on Staphylococcus aureus and -2.67% in the test on Escherichia coli.
Turning to `CCCCc1ccc(NC(=O)CSc2nc3ccccc3n3c(CC)nnc23)cc1`, the figures for the Inhibition in the test on Staphylococcus aureus and in the test with Escherichia coli were 10.38% and -2.23%, respectively.
The corresponding values for `Cc1ccc(-c2ccc3nn(CC(=O)NCc4ccc(Cl)cc4)c(=O)n3n2)cc1C` are -0.74% and -5.52%.
`COCCCNC(=O)CSc1nnc2c(=O)n(Cc3ccccc3F)ccn12`: the values for the Inhibition in the test on Staphylococcus aureus and in the test with Escherichia coli were -1.95% and 0.71%, respectively.
As to `Cc1ccc(Cl)cc1NC(=O)CSc1nnc2n(CC3CCCO3)c(=O)c3sccc3n12` (stereo unspecified), the Inhibition is 8.22% in the test with Staphylococcus aureus and -0.5% in the test on Escherichia coli.
As to `Cn1c(=O)c2ccc(C(=O)NC3CCCCC3)cc2n2c(=O)n(Cc3cccc(C(F)(F)F)c3)nc12`, the Inhibition is listed as 12.74% in the test on Staphylococcus aureus and -0.17% with Escherichia coli.
The corresponding values for `COc1cccc(-n2ccn3c(SCC(=O)c4c(C)[nH]c5ccccc45)nnc3c2=O)c1` are 10.32% and -7.21%.
As to `COc1cccc(Oc2nccn3c(=O)n(CC(=O)Nc4ccc5c(c4)OCCO5)nc23)c1`, the Inhibition in the test with Staphylococcus aureus was 9.52%; with Escherichia coli, -8.9%.
As for `O=C(Cn1nc2ccc(-c3ccc(Cl)cc3)nn2c1=O)N1CCN(c2ccccc2)CC1`, the Inhibition with Staphylococcus aureus is listed as -1.88%; with Escherichia coli it was -5.05%.
As for `O=c1c2sccc2n2c(SCc3cccc(C(F)(F)F)c3)nnc2n1Cc1ccc(F)cc1`, the Inhibition in the test on Staphylococcus aureus is on record as 9.81%; in the test with Escherichia coli, -1.38%.
On to `COc1ccc(OC)c(NC(=O)Cn2nc3c4cc(-c5ccc(Cl)cc5)nn4ccn3c2=O)c1`, for which the Inhibition in the test with Staphylococcus aureus is given as -2.94%; in the test with Escherichia coli, -2.51%.
Turning to `CCc1nnc2c(=O)n(CC(=O)Nc3ccc(NC(C)=O)cc3)c3ccccc3n12`, the Inhibition is listed as 1.89% in the test on Staphylococcus aureus and -3.04% in the test with Escherichia coli.
For the molecule `O=C(CSc1nc2ccccc2n2cnnc12)Nc1cccc(Br)c1`, the Inhibition in the test on Staphylococcus aureus is on record as -6.77%; with Escherichia coli it was -14.46%.
As to `Cc1nnc2ccc(S(=O)(=O)N(Cc3ccccc3)c3ccc(Cl)cc3)cn12`, the Inhibition is given as 1.7% in the test on Staphylococcus aureus and -13.98% in the test with Escherichia coli.
In the same order, the values of `CSc1cccc(NC(=O)Cn2nc3c(Sc4ccc(C)cc4C)nccn3c2=O)c1` are -13.41% and -16.34%.
Turning to `COc1ccc(-c2cc3c4nnc(SCC(=O)Nc5cccc(C)c5C)n4ccn3n2)cc1`, the Inhibition is given as -11.43% in the test with Staphylococcus aureus and -10.61% with Escherichia coli.
Take `COC(=O)c1ccc(CN(c2cccc(C)c2)S(=O)(=O)c2cccn3c(C)nnc23)o1`: the Inhibition is listed as 5.77% in the test with Staphylococcus aureus and -6.24% with Escherichia coli.
For the molecule `O=C(Cn1nc2c(SCc3ccccc3)nccn2c1=O)NCc1ccc(Cl)cc1`, the Inhibition in the test on Staphylococcus aureus is recorded as -0.34%; in the test with Escherichia coli, -19.62%.
Turning to `CC(C)c1ccc(N(Cc2cccc(Cl)c2)S(=O)(=O)c2cccn3cnnc23)cc1`, the results for the Inhibition in the test with Staphylococcus aureus and in the test with Escherichia coli were -3.13% and -8.14%, respectively.
The corresponding values for `Cc1nnc2c(=S)[nH]c3ccccc3n12` are 19.6% and 10.5%.
The corresponding values for `O=C(CSc1nnc2c(=O)n(-c3ccccc3)ccn12)N1CCN(c2ccc(F)cc2)CC1` are 7.73% and -1.4%.
Consider `O=S(=O)(c1ccc2nncn2c1)N(Cc1cccc(F)c1)c1ccc(F)c(F)c1`, for which the results for the Inhibition in the test on Staphylococcus aureus and in the test with Escherichia coli were 3.37% and -6.8%, respectively.
For the molecule `COc1ccc(NC(=O)Cn2nc3nc(Nc4ccc(F)cc4)ccn3c2=O)cc1Cl`, the Inhibition is given as 5.78% in the test on Staphylococcus aureus and -9.75% in the test with Escherichia coli.
With `COc1ccc(CNC(=O)Cn2nc3c4cc(-c5ccc(C)c(C)c5)nn4ccn3c2=O)cc1`, the Inhibition in the test with Staphylococcus aureus came to 6.21%; with Escherichia coli, 2.95%.
`COc1ccc(Cn2nc3ccc(-c4ccccc4)nn3c2=O)cc1F`: the Inhibition in the test on Staphylococcus aureus was 20.86%; with Escherichia coli it was 2.33%.
For the molecule `CC(C)c1nnc2c(SCC(=O)Nc3ccc(Br)cc3F)nc3ccccc3n12`, the Inhibition with Staphylococcus aureus is 6.04%; with Escherichia coli, -1.36%.
`O=C(Cn1nc2c(Sc3cccc(F)c3)nccn2c1=O)Nc1ccc(Br)cc1`: the Inhibition with Staphylococcus aureus is on record as 3%; in the test with Escherichia coli it was -5.66%.
In the same order, the values of `CC(C)c1ccc(NC(=O)Cn2nc3c(SCc4ccccc4)nccn3c2=O)cc1` are 1.97% and -7.26%.
In the same order, the values of `Cc1ccc(-c2cc3c4nn(CC(=O)Nc5cccc(C)c5C)c(=O)n4ccn3n2)cc1C` are 13.1% and -0.36%.
As for `O=c1c2sccc2n2c(=O)n(Cc3ccccc3Cl)nc2n1Cc1cccs1`, the Inhibition with Staphylococcus aureus is -1.31%; with Escherichia coli, -2.76%.
On to `Cc1ccc(NC(=O)CSc2nc3ccccc3n3cnnc23)c(C)c1`, for which the results for the Inhibition with Staphylococcus aureus and in the test on Escherichia coli were -8.66% and -6.3%, respectively.
In the same order, the values of `COC(=O)c1ccccc1NC(=O)Cn1nc2c(Oc3ccccc3C)nccn2c1=O` are 4.43% and -5.27%.
In the same order, the values of `Cc1cccc(N(Cc2cccc(Cl)c2)S(=O)(=O)c2cccn3c(C)nnc23)c1` are 2.81% and -5.89%.
